Experimental data as given in PubChem BioAssay AID504941 (Broad Institute, 2011).
Screen size: about 1,200 compounds; about 170 (14%) were called active. How the calls were made is not given here. Only a sample is shown. Results with a measured potency or affinity are listed apart.

assay: twin-arginine translocation blockade, bacterial reporter – cherry-pick, set 2, plate reader, dose response (AID 504941); conditions: E. coli Tat transport reporter; series mostly up to 38 µM

outcome, inactive:
CCCCCCc1ccc(N2C[C@H](Cc3ccccc3)[C@@H](CC(=O)NCc3ccc(OC)cc3)C2=O)cc1
CCCOc1cc(C)c(S(=O)(=O)N2CCN(C)CC2)cc1C
COc1ccc(S(=O)(=O)NCc2ccco2)c2ccccc12
COc1ccc(OC)c(S(=O)(=O)NCCc2ccccc2)c1
COC(=O)C1=CN(C(C)C)C=C(C(=O)OC)C1c1cccc(OC)c1
COc1ccc(N2C(=O)C3C4C=CC(C4)C3C2=O)nn1 (stereo not given)
CCNC(=O)c1ccc(NS(=O)(=O)c2ccccc2)cc1
Cc1ccc(-c2cc(C(=O)OCC(=O)N(C)c3c(N)n(Cc4ccccc4)c(=O)[nH]c3=O)c3ccccc3n2)o1
N#CC1=C2SCC(O)(c3ccccc3)N2C(=O)CC1c1ccccc1F (stereo not given)
COc1cc(NC(=O)C2CC(=O)NC3=C2C(=O)CC(C)(C)C3)c(OC)cc1Cl (stereo not given)
Cn1c(C(=O)NCc2cccs2)cc2c(=O)n(C)c3ccccc3c21
COC(C(=O)Nc1ccnn1C1CCN(Cc2ccc(C)o2)CC1)c1ccccc1 (stereo not given)
O=C(c1n[nH]c2ccccc12)N1CCOCC1
O=C(CSc1cccc[n+]1[O-])Nc1ccccc1C(F)(F)F
C/C(Cn1nnc([N+](=O)[O-])n1)=N\NC(=O)c1ccc(O)cc1O
CC1CCCCN1S(=O)(=O)c1ccc(NC(=O)c2ccco2)cc1 (stereo not given)
CCn1c(C)nc2cc(C(=O)N/N=C/c3ccc(OC)c(O)c3)ccc21
COc1cccc(C2C(C(=O)OC(C)C)=C(C)Nc3ncnn32)c1 (stereo not given)
CCN(CC)S(=O)(=O)c1ccc(=O)n(CC(=O)N2Cc3ccccc3CC2C(N)=O)c1 (stereo not given)
CC(Sc1nc2ccccc2c(=O)n1C)C(=O)NC1CCCCC1C (stereo not given)
Cc1nn(Cc2ccccc2Cl)c(C)c1NC(=O)c1ccn(C)n1
Cn1c(=O)oc2cc(S(=O)(=O)NCCN3CCCCCC3)ccc21
CC(C)Sc1nc2c(c(=O)[nH]c(=O)n2C)n1CCc1ccccc1
CCOCCOc1nc2c(c(=O)n(C)c(=O)n2C)n1Cc1ccc(C)cc1
CCn1c(SCC(=O)Nc2ccc(OC)cc2)nc2c1c(=O)n(C)c(=O)n2C
CN(C)c1nc(NCc2ccccc2)nc(SCC(N)=O)n1
O=C(CN1CCN(c2ccccc2)CC1)N1N=CCC1c1ccccc1 (stereo not given)
Cc1nc2ccccc2c(=O)n1CCCO
Cn1c(-c2ccccc2)cnc1N
Cc1c(OCC(=O)NCCCN2CCOCC2)ccc2c1oc(=O)c1ccccc12
CC(Sc1ccsc1[N+](=O)[O-])C(=O)N1CCN(c2ccccn2)CC1 (stereo not given)
N#Cc1ccccc1S(=O)(=O)N1CCN(CC(=O)Nc2ccnn2C2CCCC2)CC1
CCN(CC)C(=O)CSc1nc2ccccc2o1
COC(=O)c1ccc(C2CC(=O)Nc3cc(OC)c(OC)cc32)cc1 (stereo not given)
Cc1ccc(S(=O)(=O)N2CCOCC2)cc1NC(=O)c1cc2ccccc2oc1=O
Cc1ccc(NC(=O)/C(=C/c2cccc([N+](=O)[O-])c2)NC(=O)C2CCCCC2)c(C)c1
COc1ccc(CN2CSC(=S)N(Cc3ccccc3)C2)cc1
Nc1cc(N)nc(SCc2ccc(Cl)cc2)n1
O=C(CCCCCNC(=O)c1ccccc1)C[N+](=O)[O-]
COCCCNc1nc2c(c(=O)[nH]c(=O)n2C)n1CC(O)COc1cccc(C)c1 (stereo not given)
COc1ccc(NC(=O)c2ccc(Oc3ncccn3)cc2)cc1
Cn1c(N)c(C(=O)COC(=O)CCCN2C(=O)c3ccccc3C2=O)c(=O)n(C)c1=O
O=C(CN1CCN(c2ccccc2F)CC1)NC(=O)NCc1ccccc1
COc1ccc(-c2cc(C(F)(F)F)c3c(n2)sc2c(O)cc(=O)[nH]c23)c(OC)c1
Nc1ccccc1S(=O)(=O)NC1=NCCCCC1
O=C(NCc1ccccc1)c1nc[nH]c1C(=O)N1CCN(c2ccccc2)CC1
CC1CCN(C(=O)c2[nH]cnc2C(=O)N[C@@H](C)C(=O)OC(C)(C)C)CC1
CC(C)(C)OC(=O)NCC(=O)N1CCC(C(=O)O)CC1
CC(=O)Nc1ccc(NS(=O)(=O)c2ccc3ccccc3c2)cc1
CCc1ccc(N2CC34C=CC(O3)C(C(=O)OC(C)C)C4C2=O)cc1 (stereo not given)
COc1ccc(N=Cc2nc(-c3ccccc3)oc2OC(=O)c2ccccc2)cc1
COC(=O)c1c(NC(=O)C(=O)NCCCN2CCOCC2)sc2c1CCCC2
Cc1nn2c(SCC(=O)c3cccs3)cc(C(C)(C)C)nc2c1-c1ccccc1
O=C(O)c1ccc(NS(=O)(=O)c2cc(C(=O)O)ccc2Br)cc1
CC(C)(C)c1ccc(C(=O)n2cnc3ccccc32)cc1
Cc1ccc(CNC(=O)C2CCCN2C(=O)Nc2ccccc2)cc1 (stereo not given)
O=C(O)C1CCCCN1S(=O)(=O)c1ccc(Cl)s1 (stereo not given)
Cc1ccc(-n2nnnc2-c2cnc3cc4c(cc3c2C)OCO4)cc1
Cc1ccc2nc(NNC(=O)c3ccc(S(=O)(=O)N4CCc5ccccc5C4)cc3)sc2c1
O=C(CSc1nnc(-c2ccccc2)n1C1CCCCC1)N1CCCC1
Cc1ccnc(NS(=O)(=O)c2ccc(NS(=O)(=O)c3ccccc3)cc2)n1
O=C(CN(Cc1ccco1)C(=O)c1ccccc1F)Nc1ccccc1C(F)(F)F
CCc1cccc2c1NC(=O)C2(O)N1CCCC(C)C1 (stereo not given)
COc1cccc(C(=O)Nc2cc([N+](=O)[O-])ccc2N2CCN(C)CC2)c1
Cc1cccc(NC(=O)CN(c2ccc(F)cc2)S(C)(=O)=O)c1
CS(=O)(=O)N(CC(=O)NC1CCCC1)c1cccc(F)c1
COC(CN(C)C(=O)C1CCCN(S(=O)(=O)c2ccc3c(c2)oc(=O)n3C)C1)OC (stereo not given)
CCOC(=O)c1c(NC(NC(C)=O)C(Cl)(Cl)Cl)sc(C(C)=O)c1C (stereo not given)
CC(C)(CO)[C@@H](O)C(=O)NCCC(=O)O
COc1ccc(-c2nc(C#N)c(NCC3CCCO3)o2)cc1OC (stereo not given)
CCNc1nc(OC)nc(Oc2ccc(=O)n(-c3ccccc3)n2)n1
CCCCN(CCCC)C(=O)c1cn(CC)c2cc(N3CCN(C)CC3)c(F)cc2c1=O
CC(C)(C)CC(=O)Nc1ccc(Nc2ccccc2)cc1
CC(=O)Nc1cccc(-c2csc(Nc3cc(C)ccn3)n2)c1
Nc1ccc(S(=O)(=O)N2CCCc3ccccc32)cc1
NC(=O)c1c(NC(=O)C(=O)N2CCOCC2)sc2c1CCC2
NC(=O)NC(=O)CSc1nc2sc(-c3ccccc3)cc2c(=O)n1-c1ccccc1
CCn1c(CCn2c3ccccc3c3ccccc32)n[nH]c1=S
CCc1ccc(NC(=O)Nc2cc(C(=O)NCC3CCCO3)ccc2N2CC3CC(C2)c2cccc(=O)n2C3)cc1 (stereo not given)
CCCN=C1N(CC)C[C@@H]2[C@@H]3C(=O)N(C)C(=O)[C@@H]3[C@](Cc3ccccc3)(C(=O)OC)N12
CC(NC(=O)Nc1nccs1)(C(F)(F)F)C(F)(F)F
COc1ccc(C2C(C#N)=C(N)Oc3c2sc2nc(C)cc(C)c32)cc1 (stereo not given)
COc1cc2c(cc1NC(=O)COC(=O)[C@@H](NC(=O)c1ccccc1)C(C)C)oc1ccccc12
Cc1cccc2c1cnn2C(=O)CCC(=O)N1CC(C)CC(C)C1 (stereo not given)
CC(SCC(=O)Nc1ccc(F)cc1)c1nc2ccccc2c(=O)[nH]1 (stereo not given)
O=C(c1ccco1)N1CCN(C(=O)c2ccc(CS(=O)c3ccc(F)cc3)o2)CC1 (stereo not given)
Cc1nn2c(COc3ccc(NC(=O)c4ccccc4Cl)cc3)nnc2c2ccccc12
O=C(O)c1ccc(N/N=C/c2ccc(-c3ccccc3)cc2)cc1
COc1cccc(CN(C(=O)Cc2c[nH]c3ccccc23)C(C(=O)NC2CCCCC2)c2ccc(C)o2)c1 (stereo not given)
CCc1cccc(CC)c1NC(=S)NCC(c1cccnc1)N(C)C (stereo not given)
COc1ccc(-c2ccc(-c3noc(-c4ccccc4OC)n3)c(OC)n2)cc1
N#Cc1cccc(C(=O)OCC(=O)NCc2ccco2)c1
CCOc1ccc(NC(=O)c2ccc(NC(=O)c3cn4c5c(c(N6CCN(C)CC6)c(F)cc5c3=O)OCC4C)cc2)cc1 (stereo not given)
O=C(c1ccco1)N1CCCC(c2nc3c(nnn3Cc3ccc(F)cc3)c(=O)[nH]2)C1 (stereo not given)
CCOC(=O)N1CCC(N(CCN(C)C)C(=S)Nc2ccc(Oc3ccccc3)cc2)CC1
Cc1noc(NS(=O)(=O)c2ccc(NC(=O)c3ccoc3C)cc2)c1C
C=CCOc1ccccc1CN1CCC(n2nccc2NC(=O)C2CC2)CC1
O=C(CSc1nccn1Cc1ccccc1)NC1CCCC1
O=C(NNC(=S)Nc1cccc(Cl)c1)c1ccccc1OC(F)F
COc1ccc(C2CC(=O)Nc3n[nH]c(-c4ccccc4)c32)cc1OC (stereo not given)
CCc1ccc(N2CC(C(=O)N3CCN(c4ccccn4)CC3)CC2=O)cc1 (stereo not given)
COc1ccc(-c2nnc(Nc3ccc(CC(N)=O)cc3)c3ccccc23)cc1
CCC(=O)NC(c1ccccc1Cl)c1c(O)ccc2ccccc12 (stereo not given)
Cc1cc(C)n(CCCNC(=O)COc2ccc([N+](=O)[O-])cc2)n1
COc1ccccc1NS(=O)(=O)c1cc(NC(C)=O)ccc1N1CCCCC1
